We go through eleven molecules from PubChem BioAssay.

Activity calls are given as the source filed them.

One assay concerns the target Albumin (Bos taurus) (UniProt P02769). In words: compounds binding labelled BSA control protein – biochemical, small-molecule microarray, Alexa647 label, 635/667 nm fluorescence, artefact control for SMM control protein annotation, profiling panel (AID 1118).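 Further: score merges 667 nm emission intensity and signal-to-noise per printed compound spot.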 The settings on record: BSA-A647 binding, fluorescence 635 nm, higher = more signal.
A short description of assay [1]: probe aXIP binding to arrayed compounds – biochemical, NeuroSMM set, 635/667 nm fluorescence, primary screen (AID 1119).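 Further: probe is the protein aXip251-270 applied at 1 µg/mL to compound-printed slides; binding of probe to printed compounds measured as 667 nm fluorescence plus signal to noise.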 The note with it: small-molecule microarray, higher = more signal, called active from +8 up or from −8 down.
Assay [2] can be described thus: probe aNOTCH3 binding on compound microarray – biochemical, small-molecule microarray, 635/667 nm fluorescence, primary screen (AID 1120).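 Further: probe is a biotin-tagged antibody raised against NOTCH3 rather than NOTCH3 protein; score merges spot fluorescence near 667 nm with spot signal to noise.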 The settings on record: higher = more signal.
Assay [3] is described as follows: probe aNOTCH2 binding on compound microarray – biochemical, small-molecule microarray, 635/667 nm fluorescence, primary screen (AID 1121).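 Further: score merges feature fluorescence read at 667 nm with its signal to noise.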 The note with it: higher = more signal.
The target of assay [4] is Carbonic anhydrase 2 (Homo sapiens) (UniProt P00918). In words: compounds binding carbonic anhydrase 2 – biochemical, small-molecule microarray, Alexa647-labelled CAII, profiling panel (AID 1122). The note with it: CAII-A647 binding fluorescence, higher = more signal.
Assay [5] in a line: COS7 lysate on small-molecule microarray, probe aHis, 635 nm (AID 1123).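 Further: z-score combines 667nm fluorescence intensity with signal-to-noise per printed compound spot.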 The note with it: COS7 cell lysate, fluorescence, higher = more signal.
The nature of assay [6]: probe aLAP1 signal on lysate-treated microarray – cell lysate, small-molecule microarray, COS7 lysate, primary screen (AID 1124).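 Further: lysate comes from COS7 cells expressing LAP1 and is applied at 0.3 µg/mL; score merges spot fluorescence near 667 nm with signal-to-noise over triplicate slides.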 The settings on record: probe aLAP1, fluorescence, higher = more signal.
The next assay relates to Sam68 (KHDRBS1). In words: compounds binding KHDRBS1 protein – biochemical, small-molecule microarray, 635 nm fluorescence, primary screen (AID 1125).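 Further: score merges 667 nm channel intensity with signal to noise over triplicate slides.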 The settings on record: higher = more signal.
Assay [7] concerns Chordin-like protein 2 (CHRDL2). As to the kind of experiment: compounds binding chordin-like 2 – biochemical, small-molecule microarray, 635 nm fluorescence, primary screen (AID 1126).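 Further: printed compound slides probed with Chrdl2 protein at 4 µg/mL for 1 h at 4 C; score merges 667 nm emission intensity with signal to noise over three replicate slides.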 The note with it: fluorescence 635 nm, higher = more signal.
In assay [8] the target is Concanavalin-A (Canavalia ensiformis) (UniProt P02866). As to the kind of experiment: compounds binding concanavalin A lectin – biochemical, small-molecule microarray, Alexa647 label, 635 nm, artefact control for SMM control protein annotation, primary screen (AID 1127).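 Further: z combines 667 nm emission intensity with signal-to-noise across three replicate slides.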 The note with it: ConA-A647 binding fluorescence, higher = more signal.
Sequence of Concanavalin-A (Canavalia ensiformis) (P02866 whole entry, looked up): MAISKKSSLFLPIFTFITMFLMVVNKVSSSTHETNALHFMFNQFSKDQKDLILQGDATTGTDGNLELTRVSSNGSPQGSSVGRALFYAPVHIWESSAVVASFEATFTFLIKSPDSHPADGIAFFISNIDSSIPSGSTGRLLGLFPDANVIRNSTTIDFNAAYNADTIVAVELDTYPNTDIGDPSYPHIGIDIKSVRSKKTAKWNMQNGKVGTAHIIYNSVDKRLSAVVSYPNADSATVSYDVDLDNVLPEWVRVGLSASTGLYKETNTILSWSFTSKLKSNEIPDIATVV

Sequence of Albumin (Bos taurus) (P02769 whole entry, looked up): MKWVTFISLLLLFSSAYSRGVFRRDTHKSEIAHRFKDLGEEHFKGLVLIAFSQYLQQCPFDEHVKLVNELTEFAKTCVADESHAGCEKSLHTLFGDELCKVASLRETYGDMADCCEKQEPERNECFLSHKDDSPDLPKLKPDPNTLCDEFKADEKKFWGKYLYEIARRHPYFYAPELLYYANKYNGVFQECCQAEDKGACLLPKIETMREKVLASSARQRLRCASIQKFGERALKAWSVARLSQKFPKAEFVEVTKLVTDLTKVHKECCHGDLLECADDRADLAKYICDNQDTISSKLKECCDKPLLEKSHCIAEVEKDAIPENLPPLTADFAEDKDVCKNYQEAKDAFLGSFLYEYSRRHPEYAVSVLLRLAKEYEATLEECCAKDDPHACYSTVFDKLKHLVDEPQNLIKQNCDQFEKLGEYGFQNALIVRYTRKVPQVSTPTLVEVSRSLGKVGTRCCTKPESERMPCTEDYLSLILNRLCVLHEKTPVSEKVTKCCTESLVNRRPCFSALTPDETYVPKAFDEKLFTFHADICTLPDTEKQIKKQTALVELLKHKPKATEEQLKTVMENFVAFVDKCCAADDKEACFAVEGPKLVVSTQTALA

Consider `O=C(CS)NCCCCCNC(=O)[C@@H]1C[C@@H]2C(=O)N[C@@H](Cc3ccccc3)C(=O)N2[C@@H]1c1cccc(OCCO)c1`, for which the composite z-score in the assay with Albumin (Bos taurus) is -0.884; in assay [2], -0.638; in [3], -0.446; in [4], 0.665; in assay [5], 2.7; in assay [6], 0.426. Besides, the composite z-score in the assay on Sam68 (KHDRBS1) was 1.34; in assay [7], 0.914; in assay [8], 1.13. For the same molecule, the composite Z-score in assay [1] is -0.32 (inactive).
Take `CCCCC(=O)N(CCN1CCOCC1)[C@@H]1CC(C(=O)NCCO)=C[C@H](Oc2c(I)cc(CO)cc2OC)[C@H]1O`: the composite z-score with Albumin (Bos taurus) was -0.365; in [2] it was -0.163; in [3], -0.185; in [4] it was -0.142; in [5], -0.463; in [6] it was -0.265. Further, the values for the composite z-score (with Sam68 (KHDRBS1); in assay [7]; in assay [8]) were 0.593, 0.459 and 0.331, respectively. The composite Z-score in assay [1] was -0.18 (inactive).
For `CN(C)C(=O)[C@@]1(Cc2ccccc2)COC(c2ccc(OCCCO)cc2)=N1`, the composite z-score with Albumin (Bos taurus) is 0.66; in [2] it was -0.507; in assay [3], -0.308; in [4], 0.541; in assay [5], 2.86; in assay [6] it was 0.178. Further, the figures for the composite z-score (in the assay on Sam68 (KHDRBS1); in assay [7]; in assay [8]) were 0.581, 0.26 and 0.113, respectively. Further, the composite Z-score in [1] was -0.655 (inactive).
Consider `O=C(CS)NCCCCCCNC(=O)[C@@H]1C[C@@H]2C(=O)NCC(=O)N2[C@@H]1c1ccc(O)cc1`, for which the composite z-score in the assay with Albumin (Bos taurus) was 0.166; in [2], -0.397; in assay [3], -0.183; in assay [4], 0.68; in assay [5], 2.94; in assay [6], -0.136. The results for the composite z-score (with Sam68 (KHDRBS1); in assay [7]; in assay [8]) were -0.477, -0.134 and -0.434, respectively. Moreover, the composite Z-score in assay [1] was 0.549 (inactive).
With `COC(=O)[C@@]1(Cc2ccccc2)[C@H]2c3cc(C(=O)N(C)C)n(CCn4cc([N+](=O)[O-])nc4C)c3C[C@H]2CN1C(=O)c1ccccc1`, the composite z-score was 0.89 with Albumin (Bos taurus); 0.16 in assay [2]; -0.0254 in [3]; 0.888 in assay [4]; 2.56 in assay [5]; 0.697 in [6]. The composite z-score is 1.1 in the assay on Sam68 (KHDRBS1), -0.113 in assay [7] and 0.526 in assay [8]. Further, the composite Z-score in [1] is 0.0327 (inactive).
`Cc1ccccc1C(O)C1C=CC2C(=O)N(c3ccccc3)C(=O)C2N1Nc1ccc([N+](=O)[O-])cc1` (stereo not given): the composite z-score was 0.84 in the assay with Albumin (Bos taurus); 0.116 in assay [2]; -0.0796 in assay [3]; 0.684 in [4]; 2.73 in [5]; 1.03 in [6]. For the same molecule, the composite z-score in the assay on Sam68 (KHDRBS1) is 1.3; in [7], -0.051; in assay [8] it was 1.14. The composite Z-score in assay [1] was 1.19 (inactive).
In the case of `O=C1[C@@]23C=C(Br)[C@H](C[C@@H]2COC3)[C@@]12CO2`, the composite z-score with Albumin (Bos taurus) is -0.512; in [2] it was 0.147; in assay [3], -0.153; in assay [4], -0.0903; in assay [5], 0.301; in assay [6], -0.0796. Also, the composite z-score in the assay with Sam68 (KHDRBS1) came out at 0.206; in assay [7], 0.532; in assay [8], 0.459. Besides, the composite Z-score in assay [1] was 0.395 (inactive).
In the case of `CCCCCCCCCCC(O)C1C=CC2C(=O)N(c3ccccc3)C(=O)C2N1Nc1ccccc1F` (stereo not given), the composite z-score with Albumin (Bos taurus) was 0.524; in assay [2] it was -0.0242; in [3] it was -0.171; in assay [4], 0.208; in [5] it was 1.5; in assay [6] it was 0.344. In addition, the composite z-score was 0.233 in the assay with Sam68 (KHDRBS1), -1.13 in [7] and 0.17 in assay [8]. For the same molecule, the composite Z-score in assay [1] is -0.105 (inactive).
As for `CCOC(=O)C1=CCN(S(=O)(=O)c2ccc(C)cc2)C1c1ccccc1` (stereo not given), the composite z-score was 1.02 with Albumin (Bos taurus); 0.0836 in assay [2]; -0.0607 in assay [3]; 0.685 in assay [4]; 1.69 in [5]; 0.709 in assay [6]. In addition, the composite z-score in the assay with Sam68 (KHDRBS1) stood at 1.08; in [7], 0.132; in [8], 1.14. Also, the composite Z-score in assay [1] is 0.728 (inactive).
As for `COC(=O)C1N=C(c2ccc(OCCCO)cc2)N(c2ccccc2)O1` (stereo not given), the composite z-score is 0.878 in the assay with Albumin (Bos taurus); 0.187 in assay [2]; -0.0073 in assay [3]; 0.403 in [4]; 1.1 in assay [5]; 0.382 in assay [6]. In addition, the results for the composite z-score (in the assay with Sam68 (KHDRBS1); in assay [7]; in assay [8]) were 1.14, 0.236 and 1.11, respectively. The composite Z-score in assay [1] was 0.608 (inactive).
For `C=C[C@@H](C)[C@@H](OC(=O)Nc1ccc(SC)cc1)c1ccc(OCCO)cc1`, the composite z-score with Albumin (Bos taurus) is 0.743; in [2] it was 0.221; in assay [3], -0.0814; in assay [4], 0.715; in assay [5], 1.07; in [6], 0.248. Besides, the composite z-score was 0.87 with Sam68 (KHDRBS1), -0.506 in [7] and 1.1 in [8]. Moreover, in [1], the composite Z-score is 0.939 (inactive).
